ChEMBL document CHEMBL1157539, “Thousands of chemical starting points for antimalarial lead identification” (Nature, 2010)

Assays:
Type in all cases: functional
[1] = test system: Plasmodium falciparum; assay: GSK_TCMDC: Inhibition of Plasmodium falciparum 3D7 in whole red blood cells, using parasite LDH activity as an index of growth. Test compounds present at 2uM
[2] = test system: Plasmodium falciparum; assay: GSK_TCMDC: Inhibition of Plasmodium falciparum Dd2 in whole red blood cells, using parasite LDH activity as an index of growth. Test compounds present at 2uM
[3] = test system: HepG2; assay: GSK_TCMDC: Percent inhibition of human HepG2 cell line. Test compounds present at 10uM.

Row | Structure (SMILES) | Inhibition [1] [%] | Inhibition [2] [%] | Inhibition [3] [%]
1 | Cc1cc(OCCCN2CCC(NS(=O)(=O)c3ccc(C(F)(F)F)cc3)CC2)c2ccccc2n1 | 95 | 24 | 12
2 | CC(=O)c1cc(N2CCCC2)ccc1N | 97 | 97 | 1
3 | O=C(NCc1cccc(Cl)c1)c1ccc(CNC2CCN(Cc3ccccc3)CC2)cc1.O=C(O)C(F)(F)F | 100 | 50 | 13
4 | CCc1c(C(=O)NC2CCC(N3CCC(c4ccccc4C)CC3)CC2)[nH]c2ccc(OC)cc12 (configuration not stated) | 100 | 100 | 78
5 | O=C1C2C3SC(c4c3ccc3ccccc43)C2C(=O)N1c1ccccc1 (configuration not stated) | 96 | 7 | 0
6 | Cc1[nH]c(C)c(-c2ccc(-c3cccc(Cl)c3)nc2)c(=O)c1Br | 96 | 96 | 10
7 | O=C(Cn1c(CCc2cccc(F)c2F)nc(=O)c2cccnc21)N(Cc1ccc(-c2ccc(C(F)(F)F)cc2)cc1)C1CCN(C2CCOCC2)CC1.O=C(O)C(O)C(O)C(=O)O | 94 | 67 | 100
8 | Cc1ccc(C(CC(=O)Nc2nccs2)c2ccc(OC(C)C)cc2)cc1 (configuration not stated) | 94 | 90 | 5
9 | CC(Cc1ccc(COc2ccc(CC(CO)NCCc3cccc(Cl)c3)cc2)cc1)NCCc1cccc(Cl)c1.Cl (configuration not stated) | 100 | 86 | 99
10 | O=C(/C=C/c1ccc(Cl)c(Cl)c1)NCCCCCN1CCC(NC(=O)Nc2ccc3c(c2)OCO3)CC1 | 100 | 5 | 12
11 | Cc1ccc(Nc2ccnc(Nc3ccc4c(c3)CS(=O)(=O)C4)n2)cc1O.Cl | 100 | 76 | 82
12 | Br.CC(C)(C)c1ccccc1OCCCON1C(=N)N=C(N)NC1(C)C | 95 | 98 | 63
13 | COc1ccc(CNC2CCN(C)CC2)cc1-c1ccc(S(=O)(=O)NCCc2ccccn2)c(C)c1.O=C(O)C(F)(F)F | 96 | 91 | 7
14 | Fc1ccc(-c2cncc(Nc3ccncc3)n2)cc1 | 88 | 11 | 8
15 | CC1CCCCN1CCCNc1ncc2c(-c3ccc(NC(=O)Nc4cc(C(F)(F)F)ccc4F)c(F)c3)nn(C)c2n1.O=C(O)C(F)(F)F (configuration not stated) | 100 | 97 | 27
16 | CCCCCNC(=N)c1ccc(OCCCCCOc2ccc(C(=N)NCCCCC)cc2)cc1.Cl | 99 | 98 | 3
17 | O=C(NCc1ccc(C(=O)NC2CCCCCC2)cc1)c1ccc(O)c(-c2ccc(Cl)c(Cl)c2)c1 | 83 | 21 | 0
18 | O=C(Nc1ccsc1)Nc1cccc(-c2ccc(-c3nc4cc(C(F)(F)F)ccc4[nH]3)cc2)c1 | 99 | 36 | 45
19 | O=C(NCCCCCN1CCC(c2c[nH]c3ccccc23)CC1)c1ccc(-c2ccccc2)nc1 | 87 | 13 | 43
20 | O=C(Nc1ccc([N+](=O)[O-])cc1Br)c1cc2ccccc2nc1Cl | 97 | 68 | 0
21 | COc1ccc(S(=O)(=O)NC2CCN(c3cc(C)nc(Nc4cccc(C#N)c4)n3)CC2)cc1.O=C(O)C(F)(F)F | 88 | 55 | 9
22 | COC(=O)Cn1c2ccccc2c2c(N)c(C(=O)OC)c(C)nc21 | 93 | 1 | 0
23 | CCOC(=O)c1nc(-c2cc(Cl)nc(Cl)c2)[nH]c1NC(=S)NCCCN1CCOCC1 | 89 | 71 | 13
24 | CC1=C(C(=O)Nc2cc3cn[nH]c3cc2F)C(c2ccc(Cl)c(NS(C)(=O)=O)c2)CC(=O)N1 (configuration not stated) | 88 | 98 | 2
